Assay [1] in a line: APR_HepG2_P-H2AX_72hr: Apredica 72-hour HepG2 Assay for H2AX Phosphorylation (AID 2282916).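 Further: phospho-histone H2A.x immunostain intensity per cell marking DNA damage.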 The note with it: imaging, actives raise or lower the signal. The method, boiled down: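 Human hepatoma HepG2 cells are dosed across ten concentrations (0.39 to 200 uM, 0.5% v/v DMSO) and incubated 72 hr. Phospho-histone H2A.x is then detected by antibody staining alongside c-Jun and Hoechst, and quantified by automated fluorescence imaging.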

Assay [2] can be described thus: APR_HepG2_MitoMembPot_72hr: Apredica 72-hour HepG2 Assay for Mitochondrial Membrane Potential (AID 2282917). The note with it: imaging, actives raise or lower the signal. The method, boiled down: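 Membrane potential read by MitoTracker Red CMXRos (250 nM, 30 min, pre-fixation) fluorescence imaging of HepG2 after 72 hr exposure. Ten concentrations, 0.39–200 uM, duplicate wells, 0.5% DMSO; fitted in both directions against DMSO baseline.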

Assay [3] is described as follows: APR_HepG2_MitoticArrest_72hr: Apredica 72-hour HepG2 Assay for Mitotic Arrest (AID 2282918). As to conditions: high-content imaging, actives raise or lower the signal. In outline:
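HepG2 cells treated 72 h at 0.39–200 uM, 0.5% DMSO final; formaldehyde-fixed, stained with Hoechst 33342 and phospho-histone H3 antibody, imaged by high-content fluorescence; bidirectional fit versus DMSO.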

A short description of assay [4]: APR_HepG2_MicrotubuleCSK_72hr: Apredica 72-hour HepG2 Assay for Microtubule CSK Stabilty (AID 2282919). As to conditions: HepG2 microtubule cytoskeleton, high-content imaging, actives raise or lower the signal. In outline: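 High-content imaging of alpha-tubulin staining in fixed HepG2 cells after 72 hr treatment with ten concentrations from 0.39 to 200 uM (0.5% DMSO). Fitting was bidirectional against DMSO; taxol served as positive control.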

Assay [5] is described as follows: APR_HepG2_P-H2AX_24hr: Apredica 24-hour HepG2 Assay for H2AX Phosphorylation (AID 2282920). The note with it: high-content imaging, actives raise or lower the signal. The method, boiled down: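 HepG2 cells dosed 24 h at 0.39–200 uM (10 points, duplicate, 0.5% DMSO final). Formaldehyde-fixed and permeabilized, then immunostained for phospho-H2A.x with Hoechst. Fluorescence quantified by high-content imaging, fitted bidirectionally versus DMSO.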

The nature of assay [6]: APR_HepG2_StressKinase_72hr: Apredica 72-hour HepG2 Assay for Stress Kinase (AID 2282921). As to conditions: HepG2 stress kinase (phospho-c-Jun) imaging, actives raise or lower the signal. In outline: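 After a 72 h compound treatment spanning 0.39 to 200 uM, formaldehyde-fixed cells are labelled for phosphorylated c-Jun and nuclei, imaged by automated fluorescence microscopy, and activity is fitted in both directions relative to DMSO controls.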

Assay [7] is described as follows: APR_HepG2_StressKinase_24hr: Apredica 24-hour HepG2 Assay for Stress Kinase (AID 2282922). As to conditions: HepG2 stress kinase (phospho-c-Jun) imaging, actives raise or lower the signal. In outline: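 High-content imaging of phospho-c-Jun immunofluorescence in fixed, permeabilized HepG2 cells after 24 h dosing. Ten concentrations, 0.39 to 200 uM, run in duplicate at 0.5% v/v DMSO; gain or loss of signal versus DMSO.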

The nature of assay [8]: APR_HepG2_p53Act_72hr: Apredica 72-hour HepG2 Assay for p53 Activation (AID 2282923).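 Further: average cellular p53 protein immunofluorescence intensity in HepG2 cells.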 As to conditions: high-content imaging, actives raise or lower the signal. The method, boiled down: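 Imaging-based endpoint: after 72 hr compound exposure (up to 200 uM, 0.5% DMSO), fixed and permeabilized monolayers were labelled with anti-p53 antibody and imaged; signal change in either direction was fitted relative to DMSO controls.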

The nature of assay [9]: APR_HepG2_MitoMass_72hr: Apredica 72-hour HepG2 Assay for Mitochondrial Mass (AID 2282924).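 Further: MitoTracker Red CMXRos stain intensity per cell imaged as mitochondrial mass.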 The note with it: high-content imaging, actives raise or lower the signal. The method, boiled down:
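Readout is imaged MitoTracker Red (250 nM, 30 min, pre-fixation) signal, fitted bidirectionally against DMSO baseline. Human HepG2 liver cells received compound 0.39–200 uM in duplicate for 72 hr, final DMSO 0.5%.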

The nature of assay [10]: APR_HepG2_NuclearSize_72hr: Apredica 72-hour HepG2 Assay for Nuclear Size (AID 2282925). The note with it: high-content imaging, actives raise or lower the signal. In outline: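 Nuclear size was read by high-content imaging of Hoechst 33342 stain after formaldehyde fixation. Compounds ran 72 h on HepG2 at 0.39 to 200 uM, with final DMSO 0.5% v/v. Curves fitted both directions relative to DMSO control.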

The nature of assay [11]: ATG_CRE_CIS: Attagene CIS-FACTORIAL HepG2 Assay for human cAMP Responsive Element (CRE) binding protein 3 (AID 2282926). As to conditions: HepG2 CRE cis-reporter, Attagene multiplexed mRNA; actives raise or lower the signal. The method, boiled down: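 Induced reporter mRNA from a CRE cis element, measured in HepG2 among many multiplexed units at 24 h. Detection used RT-PCR plus capillary electrophoresis of fluorescent fragments; DMSO served as negative control.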

Assay [12] addresses CCAAT/enhancer-binding protein beta (Homo sapiens) (UniProt P17676). Briefly: ATG_C_EBP_CIS: Attagene CIS-FACTORIAL HepG2 Assay for human CCAAT/Enhancer Binding Protein (C/EBP) beta (AID 2282927). The note with it: HepG2 Attagene cis-factorial transcription factor reporter; actives raise or lower the signal. In outline: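 Endogenous transcription factor activity in human liver HepG2 cells is inferred from induction of a CEBPB-linked reporter mRNA. Exposure lasts 24 h; activity is fitted in both directions relative to DMSO.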

Assay [13] can be described thus: ATG_CMV_CIS: Attagene CIS-FACTORIAL HepG2 Assay for human CMV (Internal Marker) (AID 2282928).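 Further: endpoint acts as a background internal control marker rather than a target.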 The note with it: HepG2 CMV promoter reporter, transcription factor profiling; actives raise or lower the signal. The method, boiled down: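 Bidirectional fits against DMSO are applied to reporter mRNA, read by RT-PCR with capillary electrophoresis, from HepG2 cells exposed 24 h. The endpoint serves as an internal CMV background marker within the cis-factorial reporter panel.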

A short description of assay [14]: ATG_AP_1_CIS: Attagene CIS-FACTORIAL HepG2 Assay for human Activator Protein 1 (AP-1) (AID 2282931). The note with it: HepG2 Attagene cis-factorial AP-1 reporter mRNA; actives raise or lower the signal. In outline:
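We transfected HepG2 cells transiently with a set of cis-regulated reporter transcription units, dosed them for 24 h, and quantified reporter mRNA via RT-PCR and capillary electrophoresis, scoring gain or loss of signal relative to DMSO.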

Assay [15] can be described thus: ATG_AP_2_CIS: Attagene CIS-FACTORIAL HepG2 Assay for human Activator Protein 2 (AP-2) (AID 2282932). As to conditions: HepG2 AP-2 cis-reporter, Attagene transcription factor profiling; actives raise or lower the signal. In outline:
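Endogenous transcription factor activity is reported through transfected multiplex reporter constructs in HepG2, after 24 h of compound exposure. Transcripts were quantified by RT-PCR and capillary electrophoresis of fluorescent fragments. Bidirectional fit against DMSO.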

A short description of assay [16]: ATG_BRE_CIS: Attagene CIS-FACTORIAL HepG2 Assay for human Bone Morphogenetic Protein (BMP) Response Element (BRE) (AID 2282933). As to conditions: HepG2 BMP response element reporter, Attagene transcription factor profiling; actives raise or lower the signal. In outline:
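HepG2 cells transiently transfected with CIS reporter units (endogenous TF activity, BMP response element), dosed 24 h. Reporter mRNA quantified by RT-PCR, fluorescent labelling and capillary electrophoresis; bidirectional fit vs DMSO baseline.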

Assay [17] has as its target Transcription factor E2F1 (Homo sapiens) (UniProt Q01094). Briefly: ATG_E2F_CIS: Attagene CIS-FACTORIAL HepG2 Assay for human E2F Transcription Factor 1 (AID 2282935). The note with it: HepG2 Attagene cis-reporter, E2F reporter RNA transcripts; actives raise or lower the signal. In outline: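 Gain or loss of reporter transcript, fitted against DMSO, reflects E2F1-driven transcription. Transiently transfected HepG2 dosed 24 h before RNA isolation. Quantified by fluorescent RT-PCR products separated by capillary electrophoresis.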

The target in assay [18] is Aryl hydrocarbon receptor (Homo sapiens) (UniProt P35869). The assay is described as follows: ATG_Ahr_CIS: Attagene CIS-FACTORIAL HepG2 Assay for human Aryl Hydrocarbon Receptor (Ahr) (AID 2282930). As to conditions: HepG2 AhR cis-factorial reporter transcription; actives raise or lower the signal. In outline:
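Transient MRTU transfection of HepG2 → 24 h compound exposure → total RNA, oligo(dT) RT → PCR, 6-FAM extension, HpaI cut → CE fluorescence. DMSO = baseline; bidirectional curve fit.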

Assay [19] deals with Retinoic acid receptor alpha (Homo sapiens) (UniProt P10276). Briefly: ATG_DR5_RAR_CIS: Attagene CIS-FACTORIAL HepG2 Assay for human Retinoic Acid Receptor Alpha (RARE), DR5 submotif (AID 2282934).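 On AC50: reporter responds to endogenous RAR alpha beta and gamma in HepG2 not RARA alone.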 As to conditions: HepG2 Attagene cis-factorial RARE DR5 reporter, mRNA; actives raise or lower the signal. In outline:
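Transient MRTU transfection of HepG2; 24 h compound treatment; TriZol RNA, oligo(dT) RT, PCR, FAM labelling, capillary electrophoresis. Bidirectional fit vs DMSO. Endogenous TF activity at DR5 RARE.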

Activity calls are given as the source filed them. How the source made its calls: active means hit-call score of the fitted dose curve at least 0.9, where 1 is the maximum; inactive means score below 0.9.

Transcription factor E2F1 (Homo sapiens), sequence (Q01094 whole entry, looked up): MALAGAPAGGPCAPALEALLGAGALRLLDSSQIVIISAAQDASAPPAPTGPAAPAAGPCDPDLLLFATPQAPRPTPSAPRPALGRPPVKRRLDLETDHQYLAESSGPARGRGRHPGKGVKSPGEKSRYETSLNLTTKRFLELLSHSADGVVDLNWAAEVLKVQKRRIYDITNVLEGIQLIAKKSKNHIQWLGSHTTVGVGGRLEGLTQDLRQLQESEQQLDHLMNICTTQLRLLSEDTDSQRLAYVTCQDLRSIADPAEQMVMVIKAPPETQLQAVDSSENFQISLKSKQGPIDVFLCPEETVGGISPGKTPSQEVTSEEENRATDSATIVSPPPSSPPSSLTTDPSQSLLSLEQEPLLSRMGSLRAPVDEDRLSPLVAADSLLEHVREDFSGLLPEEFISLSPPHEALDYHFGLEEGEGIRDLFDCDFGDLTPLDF
Aryl hydrocarbon receptor (Homo sapiens), sequence (P35869 whole entry, looked up): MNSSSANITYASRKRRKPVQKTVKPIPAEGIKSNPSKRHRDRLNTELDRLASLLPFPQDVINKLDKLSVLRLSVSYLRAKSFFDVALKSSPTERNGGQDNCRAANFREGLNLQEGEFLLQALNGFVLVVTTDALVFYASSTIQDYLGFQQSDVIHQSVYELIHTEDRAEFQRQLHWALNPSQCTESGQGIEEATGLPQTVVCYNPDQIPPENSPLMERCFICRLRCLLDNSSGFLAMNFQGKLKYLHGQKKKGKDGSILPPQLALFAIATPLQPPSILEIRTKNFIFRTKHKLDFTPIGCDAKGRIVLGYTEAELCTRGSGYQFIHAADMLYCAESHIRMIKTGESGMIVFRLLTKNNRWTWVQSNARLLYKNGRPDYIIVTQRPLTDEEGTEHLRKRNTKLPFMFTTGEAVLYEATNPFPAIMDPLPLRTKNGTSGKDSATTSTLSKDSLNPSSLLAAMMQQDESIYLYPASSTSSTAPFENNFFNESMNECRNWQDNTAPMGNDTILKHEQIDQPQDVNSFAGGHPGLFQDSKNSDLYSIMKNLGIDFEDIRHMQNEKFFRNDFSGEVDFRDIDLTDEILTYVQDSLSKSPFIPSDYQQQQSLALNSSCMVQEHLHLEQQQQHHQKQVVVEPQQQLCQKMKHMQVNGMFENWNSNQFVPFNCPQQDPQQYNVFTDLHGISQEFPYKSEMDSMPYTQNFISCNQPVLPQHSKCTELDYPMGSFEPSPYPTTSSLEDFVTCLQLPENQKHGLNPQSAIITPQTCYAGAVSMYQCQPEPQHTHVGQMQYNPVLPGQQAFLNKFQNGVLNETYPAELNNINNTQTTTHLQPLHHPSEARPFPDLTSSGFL
Retinoic acid receptor alpha (Homo sapiens), sequence (P10276 whole entry, looked up): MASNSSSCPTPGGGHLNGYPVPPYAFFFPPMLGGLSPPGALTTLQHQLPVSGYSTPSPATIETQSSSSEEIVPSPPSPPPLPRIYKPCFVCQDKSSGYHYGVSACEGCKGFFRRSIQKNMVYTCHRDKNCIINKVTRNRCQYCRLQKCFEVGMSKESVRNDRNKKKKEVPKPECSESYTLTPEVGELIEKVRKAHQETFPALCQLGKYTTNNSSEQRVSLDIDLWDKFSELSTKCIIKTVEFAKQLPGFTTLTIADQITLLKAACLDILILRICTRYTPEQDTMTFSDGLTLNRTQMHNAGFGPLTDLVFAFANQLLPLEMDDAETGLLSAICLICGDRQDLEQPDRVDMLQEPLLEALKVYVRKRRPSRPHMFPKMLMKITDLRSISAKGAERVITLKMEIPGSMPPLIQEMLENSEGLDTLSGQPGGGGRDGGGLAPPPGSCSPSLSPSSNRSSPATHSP
CCAAT/enhancer-binding protein beta (Homo sapiens), sequence (P17676 whole entry, looked up): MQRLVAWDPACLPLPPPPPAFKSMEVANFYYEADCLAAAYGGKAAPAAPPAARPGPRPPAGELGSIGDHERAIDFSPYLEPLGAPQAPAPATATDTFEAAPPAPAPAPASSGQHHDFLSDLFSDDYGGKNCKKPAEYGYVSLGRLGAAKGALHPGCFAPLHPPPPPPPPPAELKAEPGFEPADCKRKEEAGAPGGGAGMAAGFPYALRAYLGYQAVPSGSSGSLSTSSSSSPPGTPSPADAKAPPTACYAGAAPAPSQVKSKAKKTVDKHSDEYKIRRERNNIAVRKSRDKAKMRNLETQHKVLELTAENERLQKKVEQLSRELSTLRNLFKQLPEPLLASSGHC

As for `COc1cc(OC)nc(Sc2cccc(Cl)c2C(=O)O)n1`, the result in [1], in assay [2], in assay [3], in [4], in assay [5] and in assay [6] was inactive. Further, the call in assay [7], in assay [8], in [9], in [10], in assay [11] and in assay [12] was inactive. The call in [13], in [14], in assay [15], in [16] and in assay [17] was inactive.
A word on the AC50: it is the concentration at which the activity in the assay is half-maximal. Consider `CCOP(=S)(OCC)Oc1cc(C)nc(C(C)C)n1`, for which the outcome in [1], in [2], in [3], in assay [4], in assay [5] and in [6] was inactive. Also, the outcome in assay [7], in assay [8], in [9], in [10], in assay [11] and in assay [12] was inactive. For the same molecule, the molecule was classed as inactive in assay [14], in assay [15], in assay [16] and in assay [17]. Moreover, the AC50 is 29.8 µM (active) in assay [13] and 16.3 µM (active) in assay [18].
In the case of `CCc1cccc(CC)c1N(COC)C(=O)CCl`, the result in [1], in assay [3], in assay [4], in assay [6], in assay [7] and in assay [9] was inactive. The outcome in [10], in assay [13], in assay [18], in assay [15], in [16] and in assay [19] was inactive. The outcome in [17] was inactive. Further, the AC50 was 31.1 µM (active) in assay [2], 70.7 µM (active) in assay [5], 3.04 µM (active) in assay [11] and 3.69 µM (active) in assay [12].
On to `CCCSP(=O)(OCC)SCCC`, for which the molecule was called inactive in assay [1], in assay [2], in assay [3], in assay [4], in assay [5] and in [6]. Further, the outcome in assay [7], in assay [9], in assay [10], in [11], in assay [12] and in assay [13] was inactive. In addition, the outcome in assay [18], in [15], in [16], in assay [19] and in assay [17] was inactive.
Take `CNC(=O)Oc1cccc2c1OC(C)(C)O2`: the AC50 in assay [1] was 97 µM (active); in [5], 99.4 µM (active); in assay [9], 56.7 µM (active); in [11], 50 µM (active); in assay [12], 19.3 µM (active); in [13], 35.9 µM (active). Further, in assay [16], the AC50 was 42 µM (active). The molecule was called inactive in assay [2], in assay [3], in assay [4], in [6], in assay [7] and in assay [8]. The molecule was classed as inactive in assay [10], in assay [18], in assay [15] and in assay [17].
On to `CC(C)N(C(=O)SCC(Cl)=C(Cl)Cl)C(C)C`, for which the call in assay [1], in assay [2], in [3], in [5], in assay [6] and in assay [7] was inactive. Further, the result in assay [8], in assay [9], in assay [10], in assay [13], in assay [15] and in [16] was inactive. Also, the molecule was classed as inactive in assay [17]. The AC50 was 99.5 µM (active) in [4], 15.6 µM (active) in assay [11], 10.8 µM (active) in assay [12] and 29.1 µM (active) in [19].
For the molecule `CCOP(=O)(SC(C)CC)N1CCSC1=O` (stereo unspecified), the outcome in assay [1], in assay [2], in assay [3], in assay [4], in assay [5] and in assay [6] was inactive. Also, the result in [7], in [9], in assay [10], in [11], in [12] and in [13] was inactive. Further, the molecule was classed as inactive in assay [18], in [14], in assay [15], in assay [16], in [19] and in [17].

The record behind these values is PubChem BioAssay (EPA / NIEHS).
